# Bioassay records as filed in PubChem BioAssay.
# eIF4E-4G inh – eIF4E/eIF4G interaction inhibition in translation initiation; P63073+Q04637; TR-FRET eIF4E-eIF4GI(517-606) binding, 2 h; inhibition, % at 21.7 µM; 220,000 tested, 0.37% active; AID 782;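 active = inhibition above about 30%, limit read from the data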
# PABP FP inh – blocks human PABP binding to poly(A) RNA; 290,000 tested, 1% active; AID 2014; P11940; fluorescence polarization; calls only at 35 µM;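 note: calls also rest on retests at 20 µM and on dose response follow-up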
# eIF4H FP inh – inhibitors of RNA binding by human eIF4H; Q15056; inhibition, % at 35 µM; 290,000 tested, 0.94% active; eIF4H fluorescence polarization binding assay;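 note: calls also rest on retests at 20 µM and on dose response follow-up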
# PERK inhibitor – blocks human PERK kinase; AID 1416; CHO PERK-DD fusion, SEAP luminescence translation reporter; inhibition, % at 5.6 µM; 220,000 tested, 0.17% active; Q9NZJ5;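 active = inhibition above the mean inhibition of all tested compounds plus 3 SD, set separately per screening campaign, cut at about 2.9% in these data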;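 note: PERK kinase domain activated by AP20187 dimerizer at 100 nM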
# MLLE-PAM2 inh – inhibitors of microRNA-mediated deadenylation, human PABP1 MLLE binding; P11940; 360,000 tested, 0.36% active; AID 588489; inhibition, % at 20 µM; GST-MLLE / FITC-PAM2 fluorescence polarization; in the data active = inhibition above about 35%, passing the limit was not always enough
# A number is an active result; – = inactive; ? = inconclusive; · = not tested or not shown; + = active, no number. An excerpt weighted towards active compounds, which were near 1.6% of everything screened. Unless noted, the rule behind the calls is not given here.
SMILES,eIF4E-4G inh,PABP FP inh,eIF4H FP inh,PERK inhibitor,MLLE-PAM2 inh
CC(C)c1ccc(CN2CCC(C(=O)NCc3cccnc3)CC2)cc1,74.9,–,–,–,–
Cc1sc(NC(=S)Nc2ccc(F)cc2)c(C(N)=O)c1C,–,–,–,–,35
CN(C)c1nc(-c2cn(CCC#N)c3ccccc23)cs1,·,–,–,·,48.8
CC1CCc2nc(N)c(C#N)c(-c3cccn3C)c2C1 (centres undefined),–,+,97.1,–,–
CC1OC(OC2C(OC3C(O[C@H]4CC[C@]5(C)C6C=C[C@]78OC[C@@]9(CC[C@@H](C)[C@H](C)C97)[C@H](O)C[C@@]8(C)[C@]6(C)CC[C@H]5C4(C)C)OC(C)C(O)C3O)OC(CO)C(O)C2O)C(O)C(O)C1O (some centres undefined),56,–,–,·,·
COc1ccc(Cl)cc1NC(=O)NN1CCN(C)CC1,·,–,–,·,–
O=C(O)C(=O)/C(=C\c1cccc2ccccc12)c1ccc2ccccc2n1,–,+,67.0,–,–
CC(C)CN(C(=O)COC(=O)c1ccc2c(c1)NC(=O)CS2)C1CCS(=O)(=O)C1 (centres undefined),–,–,–,–,55
CC(C)C[C@H]1CNC(=S)N1C[C@H]1CCCN1C[C@H](Cc1ccc(O)cc1)N1C[C@H](CC(C)C)N(CC2CCCCCC2)C1=S,·,·,·,·,–
COc1ccc2c(c1)c1ccc3c(c1n2C)C(=O)C=CC3=O,–,–,–,–,48.8
CC1CCN(c2ccc(NC(=S)NC(=O)c3ccco3)cc2)CC1,–,–,–,–,–
CC(C)(C)C(=O)Nc1ccc(C(=O)Nc2cccc(Oc3ccc(C(=O)O)c(C(=O)O)c3)c2)cc1,·,–,–,·,–
CCOc1ccc(C(=O)NC(C(=O)NCc2cccnc2)C(C)C)cc1 (centres undefined),·,–,–,·,–
CN(Cc1ccc(OC(F)F)cc1)C(=O)c1cccc(S(=O)(=O)N2CCN(Cc3ccccc3)CC2)c1,·,·,·,·,–
O=C(c1ccc(=O)[nH]c1)N1CCN(S(=O)(=O)c2ccc(Cl)cc2)CC1,·,–,–,·,–
Cn1c(SCc2ccc([N+](=O)[O-])cc2)nc2c(c1=O)SCC2,–,+,+,–,–
CCOC(=O)c1c(C)[nH]c(C(=O)OCC(=O)c2ccc3c(c2)NC(=O)CO3)c1C,·,·,·,·,–
Cn1c(C(=O)N[C@@H](C(=O)O)c2ccccc2)cc2cc(Cl)ccc21,·,+,–,·,–
Cc1ccc(C(=O)NC(=S)NNC(=O)c2ccc([N+](=O)[O-])cc2)cc1,·,–,–,·,–
O=C(C1CCN(Cc2cc(Cl)ccc2O)CC1)N1CCN(Cc2ccccc2)CC1,81.7,–,–,–,–
COc1ccc(NC(=O)CCCSc2ccccc2)cc1,–,–,–,–,–
Nc1ccccc1C(=O)N1CCCC1,–,–,–,3.1,–
Cc1[nH]c2ccccc2c1C1=NNC(=Nc2ccc(F)cc2)SC1,–,+,+,–,–
CCOC(=O)c1c(NC(=S)Nc2ccccc2)sc2c1CC(C)(C)SC2,–,–,–,–,–
O=S(=O)(c1ccc(=S)[nH]c1)N1CCOCC1,·,·,·,·,46
SMILES,eIF4E-4G inh,PABP FP inh,eIF4H FP inh,PERK inhibitor,MLLE-PAM2 inh
CCC1(CC)SC(N)=NC1=O,·,·,·,·,–
COc1cc(-c2c(NC(=O)c3ccco3)oc3ccccc3c2=O)cc(OC)c1OC,·,·,·,·,–
CCn1c(C)c(C(C)=O)c(N2CCN(c3ccccn3)CC2)nc1=S,–,+,66,–,–
CCCN(CCC)CCNC(=O)c1cc2c(=O)n(CC)c3ccccc3c2s1,97,–,–,–,–
O=C(/C=C/c1cccc([N+](=O)[O-])c1)N1CCN(c2ccccc2F)CC1,–,–,–,–,–
CCOc1ccc(N2CC(C(=O)Nc3cccnc3)CC2=O)cc1 (centres undefined),·,–,–,·,–
N#Cc1cccc(N=c2ssnc2Cl)c1,54.3,–,–,–,·
Nc1c(-c2ccccc2)sc2ccc3ccccc3[n+]12,·,–,–,·,38.9
O=C(Nc1cc2nn(-c3ccccc3)nc2cc1Cl)c1ccco1,–,+,27.6,–,–
Cc1ccc(S(=O)(=O)/C(C#N)=C/c2c(N3CCN(C)CC3)nc3c(C)cccn3c2=O)cc1,–,–,52.0,–,–
CC(Cc1ccccc1)C(=O)NCc1ccncc1 (centres undefined),–,–,–,–,–
Cc1cccc(CN2C(=O)N/C(=C/c3ccc(C)s3)C2=O)c1,–,+,68.8,–,–
CCOC(=O)c1cccc(-n2cccc2/C=C2\NC(=O)N(CC(=O)O)C2=O)c1,·,·,·,·,–
CC(=O)N1CCc2[nH]c3ccc(C)cc3c2C1,·,+,?,·,–
O=c1ccsn1Cc1ccccc1,–,–,–,–,–
O=C1N/C(=C/c2cccn2-c2ccc(F)cc2)C(=O)N1Cc1ccccc1,–,–,–,–,–
CC(OC(=O)C1CCN(c2ccc(C(F)(F)F)cn2)CC1)C(=O)Nc1cccc([N+](=O)[O-])c1 (centres undefined),·,·,·,·,–
CC1CCCC(C)N1C(=O)Nc1cccc(Cl)c1 (centres undefined),–,–,–,2.9,–
CN1CCN(C2=C(Cl)C(=O)c3ccccc3C2=O)CC1,·,·,·,·,–
NC(=S)NN=Cc1cc(-c2cccc(N)c2)ccn1,·,·,·,·,–
Cc1ccc2[nH]c3c(c2c1)CN(C(=O)CN1CCSCC1)CC3,–,+,53,–,·
COCC(C)n1c(SCC(=O)Nc2sccc2C(N)=O)nc2ccccc2c1=O (centres undefined),·,·,·,·,–
CC1CCCCC1NS(=O)(=O)c1ccc2c(c1)CC(=O)N2C (centres undefined),·,–,–,·,–
CCn1c(/C=C/c2cc[n+](C)cc2)nc2ccccc21,·,+,–,·,–
NC(=O)NOCc1c(F)cccc1Cl,–,+,–,–,–
Nc1ncnc2oc(-c3ccco3)c(-c3ccco3)c12,–,+,104.3,–,–
CC(=O)c1c(C)cc(C)c(CSc2ccccn2)c1C,·,–,–,·,–
Cc1cccnc1NC(=S)NC(=O)c1cccs1,–,–,–,–,38.6
Cc1sc(/N=C/c2c(O)ccc3ccccc23)c(C#N)c1C,–,–,–,–,·
CC(=O)/C(N=Nc1nc2c([nH]1)c(=O)n(C)c(=O)n2C)=C(\C)O,–,–,–,–,54.7
